# Screens deposited in PubChem by several laboratories.
# This is a sample that favours compounds with a hit; in the whole collection about 5.3% have one here.
# PostGolgi yeast: growth inhibition of a yeast mutant, post-Golgi transport screen | post-Golgi transport phenotypic cell assay | inhibition, % at 10 µM | actives 0.9% (n = 98,000) | AID 739;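 further: yeast cells grown in 1536-well plates; yeast grown about 18 h at 30C before absorbance read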
# Measles CPE: protection of cells from measles virus. Measles virus-infected cells, CPE protection, absorbance. protection (pct of control), % at 4 µM. actives 1.5% (n = 140,000). AID 841; in the data active means protection mostly above about 24%, no sharp cut-off; inactive means mostly below about 26%
# PostGolgi ctrl: growth of the yeast control strain, post-Golgi counter-screen; inhibition, % at 10 µM; actives 5% (n = 98,000); efflux-deficient yeast background strain, growth absorbance A615, 16 h
# MT1-MMP txn act: activates MT1-MMP transcription | HT1080 MT1-MMP promoter luciferase reporter, luminescence, overnight; active compounds read high | activation factor at 10 µM | actives 0.16% (n = 86,000) | AID 750;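 active means activation factor of at least 2 for MT1-MMP transcription at 10 µM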
# Numbers without * were called inactive; nt = not tested or not shown. Unless noted, no stated cut-off is given here; in the data, active means inhibition above about 30%; inactive means the rest.
SMILES,PostGolgi yeast,Measles CPE,PostGolgi ctrl,MT1-MMP txn act
CC(=O)N(CCCN1CCOCC1)Cc1ccncc1,0.4,56.6*,0.7,1.1
CC1Cc2ccccc2N1C(=O)CSc1nnc(CNc2ccccc2)o1 (configuration not stated),-0.3,17.6,36.9*,1.2
CCOC(=O)/C(=C/c1ccccc1)NC(=O)c1ccco1,nt,5.4,nt,nt
Cc1ccc(C2=[N+]([O-])C3(CCCCC/C3=N\O)N(O)C2(C)C)o1 (configuration not stated),-3.2,32.5,-2.6,1
c1ccc(-c2nnc3sc(Cc4cccs4)nn23)cc1,3.3,10.2,30.4*,1.4
O=C(C(c1ccccc1)c1ccccc1)N1CCN(Cc2ccc(Br)cc2)CC1,9.0,37.2,51.0*,1.3
O=C(NCc1nc2ccccc2[nH]1)[C@H]1C[C@@H]1[C@H](NP(=O)(c1ccccc1)c1ccccc1)c1ccccc1,nt,nt,nt,1.2
Cc1sc2ncnc(NCC3(N4CCOCC4)CCCCC3)c2c1C,31.5*,9.1,33.3*,nt
COc1ccc(-c2c(C)nn(Cc3ccccc3)c2N)cc1,10.5,3.8,41.8*,1.1
CCOc1ccccc1N1CCN(C(=O)c2cccc(-c3ccc(O)cc3)c2)CC1,4.9,8.1,98.8*,1
Cc1ccc2[nH]c3c(N4CCN(Cc5ccccc5)CC4)ncnc3c2c1,10.0,20.5,10.6,1
CCCCNC(=S)N(C)/N=C/c1ccc(OCc2ccc(C(=O)OC)cc2)c(OC)c1,nt,11.8,nt,nt
O=C(Nc1ccc(C#Cc2ccccc2)cc1)C1CC1,0.8,58.2*,8.5,nt
OC(COCCOc1ccc(Br)cc1)CN1CCN(Cc2ccccc2)CC1 (configuration not stated),nt,10.4,nt,nt
CCCSc1nc(N2CCOCC2)c2c(c1C#N)CCCC2,-9.5,20.4,28.4,1
CCn1ncc(/C=N\NC(=O)Cc2ccc([N+](=O)[O-])cc2)c1C,nt,46.5*,nt,nt
O=C(Cc1ccccc1)Nc1ccc(NC(=O)C2CC2)nc1,-11.8,23.0,39.2*,1.2
Fc1ccc(CSc2nc3ccccc3[nH]2)c2ccccc12,2.2,25.6,47.4*,1.2
Clc1ccc(Cn2nnc(-c3ccccc3)n2)cc1,nt,8.5,nt,1.1
Cc1ccc(C)c(CSc2nnc(-c3cccs3)n2Cc2ccco2)c1,25.8,4.1,35.2*,1
Cc1cccc(Nc2cc(C)c3c(O)cccc3n2)c1C,nt,8.3,nt,nt
Cc1ccc2nc(NC(=O)c3ccc(OCC4CCCO4)cc3)sc2c1 (configuration not stated),nt,7.5,nt,nt
CC(C)OC(=O)c1c2nc3ccccc3nc2n2c1[nH]c(=O)c1ccccc12,33.9*,25.5,71.1*,1.1
CCN(CC)c1ccc2cc(-c3nnc(-c4ccccc4)o3)c(=O)oc2c1,nt,2.2,nt,2*
Cc1ccc(Sc2cnn(-c3ccccc3)c(=O)c2Cl)cc1,-5.5,4.5,23.8,nt
SMILES,PostGolgi yeast,Measles CPE,PostGolgi ctrl,MT1-MMP txn act
CC(C)Sc1nc2c(c(=O)[nH]c(=O)n2C)n1CCc1ccccc1,-0.7,14.4,31.2*,1.1
COC(=O)[C@@]1(Cc2ccccc2)C=C[C@@H](C)N1C(=O)c1ccccc1,nt,nt,nt,1
O=C(CCC(=O)N1CCOCC1)Nc1nnc(C2CCCCC2)s1,3.4,15.6,-2.2,1.2
Cc1nn(Cc2cccc(C(=O)N3N=C(C(F)F)CC3(O)C(F)F)c2)c(C)c1[N+](=O)[O-] (configuration not stated),-2.5,42.3*,5.1,nt
CCNC(=O)/C(=C/c1ccc2c(c1)OCO2)NC(=O)c1ccc(Br)cc1,2.5,4.2,5.2,nt
Cc1ccccc1Cc1c(C)nc2nc(SCC(=O)NCc3ccco3)nn2c1C,-1.2,4.9,9.6,1.2
C=CCN=C(NC#N)SCC(=O)c1cccc(OC)c1,21.6,2.6,9.8,2*
COc1cccc(C2=CC(c3ccc(C)cc3)n3ncnc3N2)c1 (configuration not stated),-19.2,9.0,0.3,1
COc1cc(-c2csc(N3CCOCC3)n2)cc(OC)c1OC,-1.6,56.0*,-8.3,1.1
CS(=O)(=O)N(CC(=O)N/N=C/c1cccs1)c1cccc(Cl)c1Cl,-0.3,9.9,11.3,nt
O=C(OC(C(=O)NCC1CCCO1)c1ccc(F)cc1)c1cccs1 (configuration not stated),-7.4,0.2,-5.7,nt
CCCC[C@@H]1C[C@H]1C(NC(=O)c1ccco1)c1ccccc1C(F)(F)F (some centres not stated),nt,nt,nt,1.2
COc1cccc(Nc2nc3ccccc3nc2-n2nc(C)cc2C)c1,3.0,1.7,15.0,nt
O=C(c1ccco1)N1CCN(C(=O)c2cnn3c2NC(c2cccs2)CC3C(F)(F)F)CC1 (configuration not stated),13.5,6.5,9.6,1.2
CC1CC(OCC(O)CN2CCN(Cc3ccccc3)CC2)CC(C)(C)C1 (configuration not stated),83.3*,4.0,31.7*,nt
Cc1cccc(NC(=O)C2CCN(S(=O)(=O)c3cccc4cccnc34)CC2)n1,2.0,7.7,14.0,1
Cc1ccc(Cn2ccc(NC(=O)c3noc4c3CCCC4)n2)cc1,8.4,11.5,19.1,1
CCSc1nnc(NC(=O)C(C)(C(F)(F)F)C(F)(F)F)s1,16.2,5.7,23.1,1
Cc1[nH]nc(-c2ccc(O)cc2O)c1-c1ccc(Cl)cc1,15.7,3.9,85.4*,1
COc1ccc(NC(=O)c2ccc(-n3nc(C)cc3C)cc2)cc1OC,-1.4,49.0*,14.4,1.1
O=C(N/N=C1\CCCc2c1[nH]c1ccc([N+](=O)[O-])cc21)c1ccncc1,nt,8.4,nt,nt
O=C(N/N=C/c1ccccc1F)c1csc2c1CCCC2,-4.5,3.3,13.3,nt
COc1cccc(N(CC(=O)Nc2cccc(C(C)=O)c2)S(C)(=O)=O)c1,-9.6,4.2,15.2,1.1
COc1cccc(C2=NC(C)(C)NC(c3ccccc3O)C2)c1 (configuration not stated),-12.8,6.6,2.2,2.1*
Clc1cccc(COn2c(-c3ccc(Cl)cc3Cl)nc3ncccc32)c1,-6.1,11.4,71.1*,nt
SMILES,PostGolgi yeast,Measles CPE,PostGolgi ctrl,MT1-MMP txn act
CCOC(=O)C1=C(C)Nc2nc(=S)[nH]n2C1c1ccc(Cl)cc1 (configuration not stated),4.2,6.1,30.9*,1.1
Cc1ccc(C2=NC(C)(C)N=C2SCC(=O)Nc2ccc(Cl)cc2)cc1,12.8,31.4,34.5*,1.4
O=C(O)c1ccccc1N/N=C\c1ccnc2ccccc12,-9.7,14.2,30.9*,nt
CN(C)c1ccc(C2C=C(c3ccc(Cl)cc3OC(F)F)Nc3ncnn32)cc1 (configuration not stated),3.1,5.6,31.3*,1.1
CC(C)Oc1cccc(-c2nnc(SCC(=O)Nc3ccc4c(c3)OCCO4)n2N)c1,8.3,6.0,20.1,1.1
Cc1nn(CCC#N)c2nc(C(F)(F)F)[nH]c(=O)c12,-3.5,19.6,-11.4,1.2
CCCCNC(=O)[C@H](Cc1c[nH]c2ccccc12)NC(=O)c1ccccc1Cl,nt,2.1,nt,nt
CC(C)NC(=S)NC(=O)/C=C/c1ccc(F)cc1,nt,35.5*,nt,nt
O=C(CN(Cc1ccco1)C(=O)c1ccccc1)Nc1ccc(Cl)c(Cl)c1,-8.2,15.8,39.0*,nt
Cc1cc(C(=O)CSc2nnc(N)s2)c(C)n1CCc1ccc(Cl)cc1,3.0,3.7,40.7*,1.3
c1ccc(Nc2nc(N3CCNCC3)nc(N3CCOCC3)n2)cc1,nt,1.4,nt,1
